For 1 sequence, binding signal results are on record in article PMC7862700, “An all-to-all approach to the identification of sequence-specific readers for epigenetic DNA modifications on cytosine”.

Common to all, as to test: DAPPL (digital affinity profiling via proximity ligation, sequencing); 10 mM Tris-HCl pH 7.5, 50 mM NaCl, 1 mM DTT, 4% glycerol, room temperature, 30 min; GST-TFs on glutathione beads, 16-mer random dsDNA library, 0.1% formaldehyde crosslink after washing; high values mean tight binding
Test [1] deals with T1, FLI1 (Homo sapiens, UniProt Q01543 1-452).
T1 sequence: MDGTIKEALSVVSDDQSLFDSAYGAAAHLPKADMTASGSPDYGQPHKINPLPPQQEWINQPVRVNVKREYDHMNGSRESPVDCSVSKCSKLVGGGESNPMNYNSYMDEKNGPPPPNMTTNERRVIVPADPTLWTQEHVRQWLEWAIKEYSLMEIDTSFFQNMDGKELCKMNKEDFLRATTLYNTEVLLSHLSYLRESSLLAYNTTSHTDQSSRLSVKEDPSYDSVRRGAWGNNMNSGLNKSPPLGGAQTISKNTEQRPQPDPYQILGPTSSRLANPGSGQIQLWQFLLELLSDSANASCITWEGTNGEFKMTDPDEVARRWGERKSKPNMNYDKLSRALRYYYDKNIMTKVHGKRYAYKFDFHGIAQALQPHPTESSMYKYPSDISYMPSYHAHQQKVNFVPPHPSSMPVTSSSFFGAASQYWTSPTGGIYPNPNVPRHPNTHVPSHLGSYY
The conditions noted are these: protein: recombinant; tags: N-terminal GST; dsDNA, one strand shown. Summed up: (§1)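 In yeast, human transcription factors were expressed with a GST fusion, then pulled down on glutathione beads and given DNA barcodes. Pooled with a tag-only sample, they were exposed to 200 nmole of a 16-mer random double-stranded DNA library (Tris/NaCl/DTT/glycerol buffer, room temperature, 30 min), washed, crosslinked with 0.1% formaldehyde, proximity-ligated using BsaI/T4 ligase for 1 h at 37 °C, PCR-amplified and read on an Illumina NextSeq500. Each hexamer's frequency of reads for a factor, divided by the matching frequency for the tag-only sample, gives the binding signal.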

Test [2] concerns the target T2, ELK1 (Homo sapiens, UniProt P19419 1-428).
T2 sequence: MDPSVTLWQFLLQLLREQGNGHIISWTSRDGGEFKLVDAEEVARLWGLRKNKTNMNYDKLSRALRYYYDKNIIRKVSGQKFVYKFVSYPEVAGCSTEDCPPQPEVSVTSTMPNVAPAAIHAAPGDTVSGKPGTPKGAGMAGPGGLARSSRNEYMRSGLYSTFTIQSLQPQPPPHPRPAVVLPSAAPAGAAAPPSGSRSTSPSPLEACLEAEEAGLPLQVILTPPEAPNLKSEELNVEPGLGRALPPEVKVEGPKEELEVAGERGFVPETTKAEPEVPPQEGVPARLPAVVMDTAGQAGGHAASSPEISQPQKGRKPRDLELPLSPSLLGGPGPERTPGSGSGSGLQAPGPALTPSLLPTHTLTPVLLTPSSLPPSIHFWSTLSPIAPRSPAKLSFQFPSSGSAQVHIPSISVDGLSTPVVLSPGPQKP
The conditions noted are these: protein: recombinant; tags: N-terminal GST; dsDNA, one strand shown. Put shortly:
as §1

Test [3] has as its target T3, GABPA (Homo sapiens, UniProt Q06546 1-454).
T3 sequence: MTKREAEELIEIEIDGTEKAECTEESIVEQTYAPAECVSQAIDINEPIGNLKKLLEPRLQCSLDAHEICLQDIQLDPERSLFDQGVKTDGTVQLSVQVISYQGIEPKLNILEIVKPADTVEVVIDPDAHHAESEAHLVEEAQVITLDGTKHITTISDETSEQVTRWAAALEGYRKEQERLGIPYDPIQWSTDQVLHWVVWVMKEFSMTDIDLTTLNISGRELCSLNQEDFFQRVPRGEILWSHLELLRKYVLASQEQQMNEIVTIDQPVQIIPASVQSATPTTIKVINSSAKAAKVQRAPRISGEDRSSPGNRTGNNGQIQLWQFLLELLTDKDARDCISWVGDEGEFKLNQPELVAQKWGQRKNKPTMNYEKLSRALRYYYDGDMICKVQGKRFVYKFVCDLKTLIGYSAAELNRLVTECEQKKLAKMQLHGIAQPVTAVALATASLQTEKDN
The settings on record: protein: recombinant; tags: N-terminal GST; dsDNA, one strand shown. Put shortly:
as §1

The target in test [4] is T4, ERG (Homo sapiens, UniProt P11308 1-479).
T4 sequence: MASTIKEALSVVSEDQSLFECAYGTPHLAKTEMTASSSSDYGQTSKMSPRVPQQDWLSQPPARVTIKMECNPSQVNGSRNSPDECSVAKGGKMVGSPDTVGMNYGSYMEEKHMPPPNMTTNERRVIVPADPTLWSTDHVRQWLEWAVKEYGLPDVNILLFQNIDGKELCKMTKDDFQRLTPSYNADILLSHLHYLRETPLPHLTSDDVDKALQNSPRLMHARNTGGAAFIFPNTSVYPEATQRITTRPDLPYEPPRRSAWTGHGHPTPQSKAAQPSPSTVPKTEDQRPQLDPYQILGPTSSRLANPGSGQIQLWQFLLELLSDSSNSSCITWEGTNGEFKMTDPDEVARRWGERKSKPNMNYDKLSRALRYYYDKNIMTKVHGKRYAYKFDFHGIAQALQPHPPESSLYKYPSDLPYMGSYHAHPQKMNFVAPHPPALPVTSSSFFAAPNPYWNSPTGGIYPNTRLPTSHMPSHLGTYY
The settings on record: protein: recombinant; tags: N-terminal GST; dsDNA, one strand shown. Summed up: as §1

Test [5] addresses ELF1 (Homo sapiens, UniProt P32519 1-619). The settings on record: protein: recombinant; tags: N-terminal GST; dsDNA, one strand shown. Put shortly:
as §1

Test [6] has as its target T5, EHF (Homo sapiens, UniProt Q9NZC4 1-300).
T5 sequence: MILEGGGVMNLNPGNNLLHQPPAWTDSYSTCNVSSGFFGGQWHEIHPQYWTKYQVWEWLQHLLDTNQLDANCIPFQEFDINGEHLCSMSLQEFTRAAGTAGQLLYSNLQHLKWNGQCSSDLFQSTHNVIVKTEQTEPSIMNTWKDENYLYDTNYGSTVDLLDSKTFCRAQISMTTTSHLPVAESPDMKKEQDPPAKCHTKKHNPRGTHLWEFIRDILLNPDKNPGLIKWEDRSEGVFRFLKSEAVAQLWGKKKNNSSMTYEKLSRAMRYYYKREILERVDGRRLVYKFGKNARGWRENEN
The settings on record: protein: recombinant; tags: N-terminal GST; dsDNA, one strand shown. Summed up: as §1

The target in test [7] is SPI1 (Homo sapiens, UniProt P17947 1-270). The conditions noted are these: protein: recombinant; tags: N-terminal GST; dsDNA, one strand shown. Put shortly:
as §1

The target in test [8] is SPIB (Homo sapiens, UniProt Q01892 1-262). The settings on record: protein: recombinant; tags: N-terminal GST; dsDNA, one strand shown. Put shortly: as §1
Test [9] has as its target T6, ELK3 (Homo sapiens, UniProt P41970 1-407).
T6 sequence: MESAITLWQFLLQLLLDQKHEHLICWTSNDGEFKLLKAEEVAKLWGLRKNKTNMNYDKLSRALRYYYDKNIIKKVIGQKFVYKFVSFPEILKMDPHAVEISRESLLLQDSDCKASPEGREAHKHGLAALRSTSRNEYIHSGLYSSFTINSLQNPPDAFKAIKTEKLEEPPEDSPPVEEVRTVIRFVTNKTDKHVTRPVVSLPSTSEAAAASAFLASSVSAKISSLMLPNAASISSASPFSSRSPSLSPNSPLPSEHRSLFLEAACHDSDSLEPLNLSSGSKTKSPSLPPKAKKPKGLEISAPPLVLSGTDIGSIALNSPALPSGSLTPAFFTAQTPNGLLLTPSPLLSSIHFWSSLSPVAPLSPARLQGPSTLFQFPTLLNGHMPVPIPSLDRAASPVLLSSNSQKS
The settings on record: protein: recombinant; tags: N-terminal GST; dsDNA, one strand shown. Put shortly: as §1

Test [10] addresses T7, FEV (Homo sapiens, UniProt Q99581 1-238).
T7 sequence: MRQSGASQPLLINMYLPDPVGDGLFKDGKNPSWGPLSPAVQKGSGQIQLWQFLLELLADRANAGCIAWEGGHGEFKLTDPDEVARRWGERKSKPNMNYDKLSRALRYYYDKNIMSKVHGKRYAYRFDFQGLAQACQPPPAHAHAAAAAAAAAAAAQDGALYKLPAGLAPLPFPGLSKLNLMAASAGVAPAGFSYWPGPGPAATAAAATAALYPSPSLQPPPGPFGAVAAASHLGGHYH
The conditions noted are these: protein: recombinant; tags: N-terminal GST; dsDNA, one strand shown. Summed up:
as §1

Test [11] concerns the target ETV5 (Homo sapiens, UniProt P41161 1-510). The settings on record: protein: recombinant; tags: N-terminal GST; dsDNA, one strand shown. Summed up: as §1
Test [12] concerns the target HSF1 (Homo sapiens, UniProt Q00613 1-529). The settings on record: protein: recombinant; tags: N-terminal GST; chain copies: 3; dsDNA, one strand shown. Summed up: as §1
The target of test [13] is T8, SPIC (Homo sapiens, UniProt Q8N5J4 1-248).
T8 sequence: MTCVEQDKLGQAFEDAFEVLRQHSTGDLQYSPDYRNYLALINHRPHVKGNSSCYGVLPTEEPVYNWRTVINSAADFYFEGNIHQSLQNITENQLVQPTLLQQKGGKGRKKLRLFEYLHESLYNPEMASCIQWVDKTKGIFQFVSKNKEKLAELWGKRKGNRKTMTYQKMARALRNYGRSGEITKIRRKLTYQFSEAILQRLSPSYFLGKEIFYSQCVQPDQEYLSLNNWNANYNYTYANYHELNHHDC
The settings on record: protein: recombinant; tags: N-terminal GST; dsDNA, one strand shown. Summed up:
as §1

The target of test [14] is ELF4 (Homo sapiens, UniProt Q99607 1-663). The conditions noted are these: protein: recombinant; tags: N-terminal GST; dsDNA, one strand shown. Put shortly: as §1
Test [15] deals with T9, ELK4 (Homo sapiens, UniProt P28324-2 1-405).
T9 sequence: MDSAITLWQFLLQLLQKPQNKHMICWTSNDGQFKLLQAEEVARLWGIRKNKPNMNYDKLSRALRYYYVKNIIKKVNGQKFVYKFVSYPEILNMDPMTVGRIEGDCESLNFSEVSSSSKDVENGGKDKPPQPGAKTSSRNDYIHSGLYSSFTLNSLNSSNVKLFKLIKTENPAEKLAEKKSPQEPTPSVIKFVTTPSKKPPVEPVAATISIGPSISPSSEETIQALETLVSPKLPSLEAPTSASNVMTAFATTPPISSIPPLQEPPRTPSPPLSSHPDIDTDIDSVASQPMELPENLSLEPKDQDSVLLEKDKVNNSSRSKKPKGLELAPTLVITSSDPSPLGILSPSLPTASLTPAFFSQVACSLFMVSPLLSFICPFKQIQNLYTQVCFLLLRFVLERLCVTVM
The settings on record: protein: recombinant; tags: N-terminal GST; dsDNA, one strand shown. Put shortly: as §1

Test [16] concerns the target T10, ETV2 (Homo sapiens, UniProt O00321 1-342).
T10 sequence: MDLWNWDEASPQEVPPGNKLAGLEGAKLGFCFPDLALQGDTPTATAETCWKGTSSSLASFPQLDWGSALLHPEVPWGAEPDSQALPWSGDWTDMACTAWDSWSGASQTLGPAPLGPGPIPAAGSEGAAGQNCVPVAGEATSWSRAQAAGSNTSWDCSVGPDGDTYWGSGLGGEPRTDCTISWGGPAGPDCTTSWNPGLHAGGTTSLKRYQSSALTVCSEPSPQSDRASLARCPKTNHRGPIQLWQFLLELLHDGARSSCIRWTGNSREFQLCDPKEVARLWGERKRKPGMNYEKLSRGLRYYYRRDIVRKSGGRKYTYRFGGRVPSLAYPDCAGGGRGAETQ
The settings on record: protein: recombinant; tags: N-terminal GST; dsDNA, one strand shown. Put shortly: as §1

The target in test [17] is T11, ELF3 (Homo sapiens, UniProt P78545 1-371).
T11 sequence: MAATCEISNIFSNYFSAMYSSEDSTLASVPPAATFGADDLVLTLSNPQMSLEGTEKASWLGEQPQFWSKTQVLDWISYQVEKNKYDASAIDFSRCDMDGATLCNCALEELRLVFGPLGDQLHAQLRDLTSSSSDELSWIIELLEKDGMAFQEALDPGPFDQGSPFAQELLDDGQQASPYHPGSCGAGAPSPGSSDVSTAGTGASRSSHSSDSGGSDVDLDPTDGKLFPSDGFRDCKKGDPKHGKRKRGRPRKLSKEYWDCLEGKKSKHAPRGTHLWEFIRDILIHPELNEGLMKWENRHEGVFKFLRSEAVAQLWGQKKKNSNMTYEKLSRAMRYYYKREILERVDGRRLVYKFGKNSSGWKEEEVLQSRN
The conditions noted are these: protein: recombinant; tags: N-terminal GST; dsDNA, one strand shown. Summed up: as §1

In test [18] the target is CRX (Homo sapiens, UniProt O43186 1-299). The settings on record: protein: recombinant; tags: N-terminal GST; dsDNA, one strand shown. Put shortly:
as §1

In test [19] the target is ETV1 (Homo sapiens, UniProt P50549 1-477). The settings on record: protein: recombinant; tags: N-terminal GST; dsDNA, one strand shown. Summed up:
as §1

Sequence of ELF1 (P32519 whole entry): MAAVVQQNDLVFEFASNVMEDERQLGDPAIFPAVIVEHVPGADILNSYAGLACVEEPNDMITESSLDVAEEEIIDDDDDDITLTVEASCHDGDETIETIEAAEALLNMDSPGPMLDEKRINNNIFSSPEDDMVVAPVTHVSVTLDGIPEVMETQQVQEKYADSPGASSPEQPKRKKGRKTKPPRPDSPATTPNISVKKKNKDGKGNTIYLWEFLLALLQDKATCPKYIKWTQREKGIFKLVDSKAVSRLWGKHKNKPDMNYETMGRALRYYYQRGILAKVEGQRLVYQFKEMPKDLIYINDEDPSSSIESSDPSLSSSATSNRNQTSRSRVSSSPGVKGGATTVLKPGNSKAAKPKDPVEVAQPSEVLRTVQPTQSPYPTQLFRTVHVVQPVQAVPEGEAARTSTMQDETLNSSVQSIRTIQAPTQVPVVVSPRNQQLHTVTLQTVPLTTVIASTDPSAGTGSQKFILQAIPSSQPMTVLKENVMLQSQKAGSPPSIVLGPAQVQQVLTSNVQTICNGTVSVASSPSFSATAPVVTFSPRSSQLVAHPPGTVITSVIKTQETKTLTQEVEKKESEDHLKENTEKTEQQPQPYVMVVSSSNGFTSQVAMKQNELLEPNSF
Sequence of HSF1 (Q00613 whole entry): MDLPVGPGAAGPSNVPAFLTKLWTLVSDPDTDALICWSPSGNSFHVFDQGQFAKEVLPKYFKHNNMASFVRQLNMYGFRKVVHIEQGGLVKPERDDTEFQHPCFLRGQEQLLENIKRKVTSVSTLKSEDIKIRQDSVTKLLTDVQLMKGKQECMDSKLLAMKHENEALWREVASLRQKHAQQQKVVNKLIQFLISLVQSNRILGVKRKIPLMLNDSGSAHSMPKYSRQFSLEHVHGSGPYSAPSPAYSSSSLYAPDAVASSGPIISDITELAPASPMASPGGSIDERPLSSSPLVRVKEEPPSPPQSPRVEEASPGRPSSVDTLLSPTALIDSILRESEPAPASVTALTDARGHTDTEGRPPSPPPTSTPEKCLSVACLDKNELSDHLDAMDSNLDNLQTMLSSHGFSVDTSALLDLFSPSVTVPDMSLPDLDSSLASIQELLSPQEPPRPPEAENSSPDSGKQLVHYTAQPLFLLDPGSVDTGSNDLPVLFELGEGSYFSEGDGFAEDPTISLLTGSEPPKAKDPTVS
Sequence of ETV5 (P41161 whole entry): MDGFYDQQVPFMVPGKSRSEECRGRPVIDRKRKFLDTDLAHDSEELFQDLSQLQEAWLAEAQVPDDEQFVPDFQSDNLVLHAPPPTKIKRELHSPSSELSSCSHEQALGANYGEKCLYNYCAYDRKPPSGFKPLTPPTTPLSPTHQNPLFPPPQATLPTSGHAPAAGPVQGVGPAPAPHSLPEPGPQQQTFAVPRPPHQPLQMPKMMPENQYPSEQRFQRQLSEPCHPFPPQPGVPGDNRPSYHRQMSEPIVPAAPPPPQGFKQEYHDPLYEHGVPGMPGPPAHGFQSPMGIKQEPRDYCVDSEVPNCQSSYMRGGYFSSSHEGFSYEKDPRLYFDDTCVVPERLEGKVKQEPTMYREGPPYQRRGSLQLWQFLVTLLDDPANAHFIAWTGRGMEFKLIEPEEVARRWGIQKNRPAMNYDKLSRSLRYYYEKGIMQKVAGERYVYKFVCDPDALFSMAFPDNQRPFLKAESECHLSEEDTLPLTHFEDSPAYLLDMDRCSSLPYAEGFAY
Sequence of ELF4 (Q99607 whole entry): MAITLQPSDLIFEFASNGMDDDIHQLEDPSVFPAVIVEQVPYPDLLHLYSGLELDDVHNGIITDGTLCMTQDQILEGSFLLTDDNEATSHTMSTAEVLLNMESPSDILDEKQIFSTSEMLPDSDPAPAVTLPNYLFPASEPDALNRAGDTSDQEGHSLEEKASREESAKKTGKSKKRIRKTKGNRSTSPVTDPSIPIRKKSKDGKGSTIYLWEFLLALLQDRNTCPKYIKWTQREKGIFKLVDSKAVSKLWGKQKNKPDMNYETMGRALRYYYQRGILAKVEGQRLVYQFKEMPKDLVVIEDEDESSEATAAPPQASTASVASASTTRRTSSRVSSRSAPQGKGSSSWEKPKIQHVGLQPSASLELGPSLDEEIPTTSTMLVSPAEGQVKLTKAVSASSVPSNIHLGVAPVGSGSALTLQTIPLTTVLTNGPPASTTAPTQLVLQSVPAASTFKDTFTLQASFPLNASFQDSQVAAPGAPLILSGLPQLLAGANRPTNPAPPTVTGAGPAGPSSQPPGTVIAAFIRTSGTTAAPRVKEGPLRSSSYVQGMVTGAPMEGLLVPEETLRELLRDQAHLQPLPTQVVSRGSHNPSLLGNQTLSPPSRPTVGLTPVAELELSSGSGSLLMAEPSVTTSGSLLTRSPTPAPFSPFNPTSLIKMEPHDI
Sequence of CRX (O43186 whole entry): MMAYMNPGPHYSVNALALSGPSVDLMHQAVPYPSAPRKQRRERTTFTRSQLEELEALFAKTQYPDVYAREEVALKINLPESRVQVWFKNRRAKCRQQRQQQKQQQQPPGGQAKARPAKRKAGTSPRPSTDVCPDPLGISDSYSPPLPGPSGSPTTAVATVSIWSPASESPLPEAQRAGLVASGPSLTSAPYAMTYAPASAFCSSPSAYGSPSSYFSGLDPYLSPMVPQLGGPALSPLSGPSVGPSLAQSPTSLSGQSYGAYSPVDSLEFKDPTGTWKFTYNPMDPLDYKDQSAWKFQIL
Sequence of ETV1 (P50549 whole entry): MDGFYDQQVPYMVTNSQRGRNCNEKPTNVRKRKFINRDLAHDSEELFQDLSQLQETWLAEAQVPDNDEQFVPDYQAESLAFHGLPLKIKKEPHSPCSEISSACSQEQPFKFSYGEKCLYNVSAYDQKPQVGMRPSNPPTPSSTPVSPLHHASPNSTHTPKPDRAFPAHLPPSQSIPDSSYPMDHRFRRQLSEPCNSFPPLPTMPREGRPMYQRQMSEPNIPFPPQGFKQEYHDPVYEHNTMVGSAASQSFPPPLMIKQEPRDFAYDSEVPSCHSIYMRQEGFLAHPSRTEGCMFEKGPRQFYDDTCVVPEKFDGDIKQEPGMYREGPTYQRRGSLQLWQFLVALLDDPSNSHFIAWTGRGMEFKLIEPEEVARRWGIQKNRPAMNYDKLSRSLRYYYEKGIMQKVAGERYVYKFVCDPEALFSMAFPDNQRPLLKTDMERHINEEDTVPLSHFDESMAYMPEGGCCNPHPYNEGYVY
Sequence of SPIB (Q01892 whole entry): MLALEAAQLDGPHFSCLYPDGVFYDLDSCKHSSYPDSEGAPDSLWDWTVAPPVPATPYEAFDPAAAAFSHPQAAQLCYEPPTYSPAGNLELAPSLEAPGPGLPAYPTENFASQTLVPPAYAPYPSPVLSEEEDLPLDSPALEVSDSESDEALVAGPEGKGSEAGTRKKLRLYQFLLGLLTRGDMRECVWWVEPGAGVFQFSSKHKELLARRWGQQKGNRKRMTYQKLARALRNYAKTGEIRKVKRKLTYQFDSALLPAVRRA

For ATCTTT, the binding signal in test [1] was 1.26 fold enrichment (6-mer frequency, TF over GST control); in test [2], 1.24 fold enrichment (6-mer frequency, TF over GST control); in test [3] it was 1.22 fold enrichment (6-mer frequency, TF over GST control); in test [4] it was 1.21 fold enrichment (6-mer frequency, TF over GST control); in test [5], 1.19 fold enrichment (6-mer frequency, TF over GST control); in [6] it was 1.27 fold enrichment (6-mer frequency, TF over GST control). The binding signal in [7] was 1.21 fold enrichment (6-mer frequency, TF over GST control); in [8] it was 1.23 fold enrichment (6-mer frequency, TF over GST control); in [9] it was 1.22 fold enrichment (6-mer frequency, TF over GST control); in test [10], 1.19 fold enrichment (6-mer frequency, TF over GST control); in test [11] it was 1.16 fold enrichment (6-mer frequency, TF over GST control); in test [12], 1.58 fold enrichment (6-mer frequency, TF over GST control). In addition, the binding signal in test [13] is 1.35 fold enrichment (6-mer frequency, TF over GST control); in [14], 1.22 fold enrichment (6-mer frequency, TF over GST control); in [15] it was 1.29 fold enrichment (6-mer frequency, TF over GST control); in [16] it was 1.15 fold enrichment (6-mer frequency, TF over GST control); in test [17] it was 1.17 fold enrichment (6-mer frequency, TF over GST control); in test [18] it was 1.76 fold enrichment (6-mer frequency, TF over GST control). For the same sequence, the binding signal in test [19] is 1.24 fold enrichment (6-mer frequency, TF over GST control).
